Assay results taken from the supplement of paper PMC4206461.

test system: Pseudomonas aeruginosa PA14 dppA1-A5 penta mutant + pBBR5.DppA1 (PA14_58350); test: respiration area under curve with compound as sole nitrogen source, 24 h (OmniLog AUC (arbitrary units)); higher = more respiration / better utilisation as nitrogen source, active = 2000 or more
Protocol: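 Biolog Phenotype MicroArray plates PM6-PM8: each di/tripeptide is the sole nitrogen source. Tetrazolium reduction was read in the OmniLog for 24 h at 37°C and summarised as area under the respiration curve (arbitrary units). Values below 2000 count as no respiration. Strain is the SBP penta mutant complemented with DppA1 on a plasmid under its native promoter. Lys/His/Cys peptides are excluded.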

**Q.** How did the “respiration area under curve” value turn out when `N[C@@H](Cc1ccccc1)C(=O)N[C@@H](Cc1c[nH]c2ccccc12)C(=O)O` (plate: PM7) was run?
**A.** The value was 389 (inactive).

**Q.** `CC(C)[C@H](NC(=O)[C@@H](N)CCC(=O)O)C(=O)O` (plate: PM6) was tested. Which “respiration area under curve” value did it give?
**A.** Its value is 2600 (active).

**Q.** How did the “respiration area under curve” value turn out when `CCC(C)C(N)C(=O)NC(CC(N)=O)C(=O)O` (stereo not given) (plate: PM8) was run?
**A.** The value was 7760 (active).

**Q.** Which “respiration area under curve” value does the source give for `C[C@@H](O)[C@H](N)C(=O)N[C@@H](CCCN=C(N)N)C(=O)O` (plate: PM7) here?
**A.** Its value is 14200 (active).

**Q.** For `C[C@H](NC(=O)[C@@H](N)[C@@H](C)O)C(=O)O` (plate: PM7), which “respiration area under curve” value is on record?
**A.** Its value is 8470 (active).

**Q.** How did the “respiration area under curve” value turn out when `N[C@@H](CCC(=O)O)C(=O)N[C@@H](Cc1ccc(O)cc1)C(=O)O` (plate: PM6) was run?
**A.** Its value is 1030 (inactive).

**Q.** With `CC(C)[C@H](N)C(=O)N[C@@H](CCC(=O)O)C(=O)O` (plate: PM8) as the compound, how does the “respiration area under curve” value read?
**A.** Its value is 2880 (active).

**Q.** `CC(C)[C@H](NC(=O)[C@@H](N)CC(N)=O)C(=O)O` (plate: PM6) was tested. Which “respiration area under curve” value did it give?
**A.** The value was 5500 (active).

**Q.** For `N[C@@H](Cc1ccccc1)C(=O)N[C@@H](Cc1ccc(O)cc1)C(=O)O` (plate: PM8), which “respiration area under curve” value is on record?
**A.** The value was 2050 (active).

**Q.** Which “respiration area under curve” value does the source give for `CC(C)C[C@H](NC(=O)[C@@H](N)C(C)C)C(=O)O` (plate: PM7) here?
**A.** The value was 7530 (active).

**Q.** Which “respiration area under curve” value does the source give for `CC(C)[C@H](N)C(=O)N[C@@H](CCCN=C(N)N)C(=O)O` (plate: PM7) here?
**A.** Its value is 12100 (active).

**Q.** Which “respiration area under curve” value does the source give for `C[C@H](N)C(=O)N[C@@H](CCCN=C(N)N)C(=O)O` (plate: PM6) here?
**A.** The value was 9300 (active).

**Q.** `NCC(=O)N[C@@H](Cc1ccccc1)C(=O)O` (plate: PM6) was tested. Which “respiration area under curve” value did it give?
**A.** Its value is 2000 (active).

**Q.** With `CC(C)C[C@H](NC(=O)[C@@H](N)CC(=O)O)C(=O)O` (plate: PM6) as the compound, how does the “respiration area under curve” value read?
**A.** The value was 984 (inactive).

**Q.** For `N[C@@H](Cc1ccccc1)C(=O)N[C@@H](CO)C(=O)O` (plate: PM7), which “respiration area under curve” value is on record?
**A.** Its value is 6540 (active).

**Q.** For `N[C@@H](CO)C(=O)NCC(=O)O` (plate: PM7), which “respiration area under curve” value is on record?
**A.** The value was 6260 (active).

**Q.** With `CC(C)C[C@H](NC(=O)[C@@H](N)Cc1c[nH]c2ccccc12)C(=O)O` (plate: PM7) as the compound, how does the “respiration area under curve” value read?
**A.** The value was 3710 (active).

**Q.** Which “respiration area under curve” value does the source give for `CC(C)C[C@@H](N)C(=O)NCC(=O)O` (plate: PM8) here?
**A.** Its value is 0 (inactive).

**Q.** Which “respiration area under curve” value does the source give for `CSCC[C@H](N)C(=O)N[C@@H](CC(=O)O)C(=O)O` (plate: PM7) here?
**A.** The value was 4440 (active).

**Q.** With `C[C@H](N)C(=O)N[C@@H](Cc1ccc(O)cc1)C(=O)O` (plate: PM6) as the compound, how does the “respiration area under curve” value read?
**A.** The value was 5920 (active).

**Q.** How did the “respiration area under curve” value turn out when `CC(C)C[C@H](N)C(=O)N1CCC[C@H]1C(=O)O` (plate: PM8) was run?
**A.** Its value is 5120 (active).

**Q.** With `CC(C)C[C@H](N)C(=O)NCC(=O)NCC(=O)O` (plate: PM8) as the compound, how does the “respiration area under curve” value read?
**A.** The value was 8090 (active).

**Q.** Which “respiration area under curve” value does the source give for `N[C@@H](CC(=O)O)C(=O)N[C@@H](Cc1ccccc1)C(=O)O` (plate: PM6) here?
**A.** Its value is 1720 (inactive).

**Q.** How did the “respiration area under curve” value turn out when `CC(C)[C@H](N)C(=O)N[C@@H](C)C(=O)O` (plate: PM8) was run?
**A.** Its value is 4740 (active).

**Q.** How did the “respiration area under curve” value turn out when `CC(C)[C@H](N)C(=O)NCC(=O)O` (plate: PM7) was run?
**A.** Its value is 6900 (active).

**Q.** `C[C@@H](O)[C@H](N)C(=O)N[C@@H](CO)C(=O)O` (plate: PM8) was tested. Which “respiration area under curve” value did it give?
**A.** The value was 5330 (active).

**Q.** Which “respiration area under curve” value does the source give for `NC(N)=NCCC[C@H](N)C(=O)N[C@@H](CC(=O)O)C(=O)O` (plate: PM6) here?
**A.** The value was 7970 (active).

**Q.** With `CC(C)C[C@H](NC(=O)[C@@H](N)Cc1ccc(O)cc1)C(=O)O` (plate: PM7) as the compound, how does the “respiration area under curve” value read?
**A.** The value was 6720 (active).

**Q.** How did the “respiration area under curve” value turn out when `NCC(=O)NCC(=O)NCC(=O)O` (plate: PM8) was run?
**A.** Its value is 940 (inactive).

**Q.** For `CC(C)C[C@H](N)C(=O)N[C@H](C(=O)O)C(C)C` (plate: PM7), which “respiration area under curve” value is on record?
**A.** Its value is 10300 (active).

**Q.** `CSCC[C@H](NC(=O)[C@@H](N)CCCN=C(N)N)C(=O)O` (plate: PM6) was tested. Which “respiration area under curve” value did it give?
**A.** The value was 9220 (active).

**Q.** With `CC(C)C[C@H](NC(=O)[C@@H](N)CO)C(=O)O` (plate: PM7) as the compound, how does the “respiration area under curve” value read?
**A.** The value was 6240 (active).

**Q.** With `NCC(=O)N[C@@H](Cc1ccccc1)C(=O)N[C@@H](Cc1ccccc1)C(=O)O` (plate: PM8) as the compound, how does the “respiration area under curve” value read?
**A.** The value was 5190 (active).

**Q.** With `N[C@@H](Cc1ccc(O)cc1)C(=O)N[C@@H](Cc1ccccc1)C(=O)O` (plate: PM7) as the compound, how does the “respiration area under curve” value read?
**A.** The value was 6470 (active).

**Q.** Which “respiration area under curve” value does the source give for `C[C@H](NC(=O)[C@@H]1CCCN1)C(=O)O` (plate: PM7) here?
**A.** Its value is 6110 (active).

**Q.** For `CC[C@H](C)[C@H](N)C(=O)N[C@H](C(=O)O)C(C)C` (plate: PM6), which “respiration area under curve” value is on record?
**A.** Its value is 2860 (active).

**Q.** How did the “respiration area under curve” value turn out when `C[C@H](NC(=O)CN)C(=O)O` (plate: PM6) was run?
**A.** The value was 2380 (active).

**Q.** `O=C(O)[C@H](CO)NC(=O)[C@@H]1CCCN1` (plate: PM8) was tested. Which “respiration area under curve” value did it give?
**A.** The value was 5440 (active).

**Q.** With `NC(=O)CC[C@H](N)C(=O)NCC(=O)O` (plate: PM6) as the compound, how does the “respiration area under curve” value read?
**A.** The value was 5240 (active).

**Q.** For `C[C@@H](NC(=O)CN)C(=O)O` (plate: PM8), which “respiration area under curve” value is on record?
**A.** Its value is 3490 (active).
